Data published in PubChem BioAssay AID1159580 (chemical genetic matrix, 2015).
“And” between values parts separate entries of the source, which are not always exact repeats. Equal entries are not always repeated. About 2,000 (36%) of roughly 5,500 compounds were called active. Inconclusive results (about 18%) are left out. No stated cut-off is given here; in the data, active means normalized growth mostly below about 0.91 (no sharp cut-off); inconclusive means no clear call, values can overlap the other calls; inactive means mostly above about 0.92. This is one part of the list.

Assay: chemical genetic growth profiling, strain panel (AID 1159580);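 further: tested at 20 µM; growth read once vehicle control cultures reached saturation at 30 °C; 1 = growth at the plate median or of vehicle wells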
Conditions: S. cerevisiae deletion strains, growth OD

Measured: normalized growth

CC1(C)C2CC(=O)[C@]3(C)C(CC[C@@]4(C)[C@H](c5ccoc5)OC(=O)[C@H]5O[C@]543)[C@@]2(C)C(=O)C[C@H]1O (stereo not given in full)
inactive: locus YAL013W, strain DEP1, stronger effect = lower value 1.03 | locus YAL021C, strain ccr4, stronger effect = lower value 1.01 | locus YAL026C, strain drs2, stronger effect = lower value 1 | locus YAL030W, strain snc1, stronger effect = lower value 1.01 | locus YBL061C, strain skt5, stronger effect = lower value 1 | locus YBR009C, strain hhf1, stronger effect = lower value 0.992 | locus YBR021W, strain FUR4, stronger effect = lower value 0.995 | locus YBR023C, strain chs3, stronger effect = lower value 1.02 | locus YBR171W, strain sec66, stronger effect = lower value 1.01 | locus YBR229C, strain ROT2, stronger effect = lower value 1 | locus YBR231C, strain swc5, stronger effect = lower value 1 | locus YBR279W, strain paf1, stronger effect = lower value 1.01 | locus YCL011C, strain gbp2, stronger effect = lower value 1.02 | locus YCL016C, strain dcc1, stronger effect = lower value 1.01 | locus YCL029C, strain bik1, stronger effect = lower value 1.01 | locus YCL061C, strain MRC1, stronger effect = lower value 1 | locus YCL069W, strain vba3, stronger effect = lower value 1.01 | locus YCR088W, strain abp1, stronger effect = lower value 1.01 | locus YDL005C, strain med2, stronger effect = lower value 1 | locus YDL035C, strain GPR1, stronger effect = lower value 0.975 | locus YDL040C, strain nat1, stronger effect = lower value 1 | locus YDL074C, strain BRE1, stronger effect = lower value 1.03 | locus YDL101C, strain DUN1, stronger effect = lower value 1.03 | locus YDL185W, strain tfp1, stronger effect = lower value 1.02 | locus YDL192W, strain arf1, stronger effect = lower value 1.01 | locus YDR001C, strain nth1, stronger effect = lower value 1 | locus YDR069C, strain doa4, stronger effect = lower value 0.995 | locus YDR101C, strain arx1, stronger effect = lower value 1 | locus YDR137W, strain rgp1, stronger effect = lower value 1.06 | locus YDR150W, strain NUM1, stronger effect = lower value 1 | locus YDR159W, strain sac3, stronger effect = lower value 1.01 | locus YDR162C, strain NBP2, stronger effect = lower value 0.983 | locus YDR195W, strain ref2 0.977 | locus YDR297W, strain sur2, stronger effect = lower value 1.01 | locus YDR318W, strain mcm21, stronger effect = lower value 1.01 | locus YDR334W, strain swr1, stronger effect = lower value 1.01 | locus YDR335W, strain msn5, stronger effect = lower value 0.999 | locus YDR388W, stronger effect = lower value 1.01 | locus YDR392W, strain spt3, stronger effect = lower value 1.01 | locus YDR502C, strain sam2, stronger effect = lower value 1.02 | locus YEL003W, strain gim4, stronger effect = lower value 1.01 | locus YEL037C, strain rad23, stronger effect = lower value 1 | locus YEL061C, strain CIN8 (second series), stronger effect = lower value 0.996 | locus YEL061C, strain CIN8, stronger effect = lower value 1 | locus YER015W, strain faa2, stronger effect = lower value 0.995 | locus YER016W, strain bim1, stronger effect = lower value 1.01 | locus YER110C, stronger effect = lower value 1.02 | locus YER111C, strain swi4, stronger effect = lower value 1.01 | locus YER155C, strain BEM2 (second series), stronger effect = lower value 1.02 | locus YER155C, strain BEM2, stronger effect = lower value 1 | locus YER167W, strain BCK2, stronger effect = lower value 0.993 | locus YFR010W, strain ubp6, stronger effect = lower value 0.997 | locus YGL078C, strain dbp3, stronger effect = lower value 1.01 | locus YGL086W, strain mad1, stronger effect = lower value 1.01 | locus YGL167C, strain pmr1, stronger effect = lower value 1.01 | locus YGL173C, strain kem1, stronger effect = lower value 1.02 | locus YGL227W, strain vid30, stronger effect = lower value 1.01 | locus YGL240W, strain doc1, stronger effect = lower value 1.03 | locus YGL248W, strain PDE1, stronger effect = lower value 1.03 | locus YGL253W, strain hxk2, stronger effect = lower value 1 | locus YGR078C, strain PAC10, stronger effect = lower value 1.03 | locus YGR135W, strain pre9, stronger effect = lower value 1.01 | locus YGR252W, strain gcn5, stronger effect = lower value 0.993 | locus YHR013C, strain ard1, stronger effect = lower value 1.01 | locus YHR027C, strain rpn1, stronger effect = lower value 1.01 | locus YHR030C, strain SLT2, stronger effect = lower value 0.992 and 1.02 | locus YHR079C, strain IRE1 (second series), stronger effect = lower value 1.02 | locus YHR079C, strain IRE1, stronger effect = lower value 1.02 | locus YHR094C, strain hxt1, stronger effect = lower value 1.02 | locus YHR129C, strain ARP1, stronger effect = lower value 1.01 | locus YHR142W, strain chs7, stronger effect = lower value 0.999 | locus YHR200W, strain rpn10, stronger effect = lower value 1.01 | locus YIL066C, strain RNR3, stronger effect = lower value 0.979 | locus YIL073C, strain SPO22, stronger effect = lower value 1.03 | locus YIL125W, strain kgd1, stronger effect = lower value 1.01 | locus YIR030C, strain dcg1, stronger effect = lower value 1.02 | locus YJL092W, strain hpr5, stronger effect = lower value 1 | locus YJL095W, strain BCK1 (second series), stronger effect = lower value 1.01 | locus YJL095W, strain BCK1, stronger effect = lower value 1.06 and 1.03 | locus YJL115W, strain asf1, stronger effect = lower value 1 | locus YJL129C, strain trk1, stronger effect = lower value 1.03 | locus YJL134W, strain LCB3, stronger effect = lower value 0.999 | locus YJL154C, strain vps35, stronger effect = lower value 1 | locus YJL164C, strain tpk1, stronger effect = lower value 1 | locus YJL166W, strain qcr8, stronger effect = lower value 1.01 | locus YJL168C, strain set2, stronger effect = lower value 1.01 | locus YJL187C, strain SWE1 (second series), stronger effect = lower value 1.05 | locus YJR043C, strain POL32, stronger effect = lower value 0.963 | locus YJR066W, strain TOR1, stronger effect = lower value 0.956 | locus YJR075W, strain HOC1, stronger effect = lower value 1.03 | locus YKL009W, strain mrt4, stronger effect = lower value 1.03 | locus YKL068W, stronger effect = lower value 1.01 | locus YKL085W, strain MDH1 (second series), stronger effect = lower value 1 | locus YKL085W, strain MDH1, stronger effect = lower value 1 | locus YKL160W, strain elf1, stronger effect = lower value 1.01 | locus YKL190W, strain CNB1, stronger effect = lower value 1.01 | locus YKR001C, strain vps1, stronger effect = lower value 1.05 | locus YKR026C, strain gcn3, stronger effect = lower value 1 | locus YKR091W, strain srl3, stronger effect = lower value 1 | locus YLL001W, strain dnm1, stronger effect = lower value 1.01 | locus YLL026W, stronger effect = lower value 1.01 | locus YLL041C, strain sdh2, stronger effect = lower value 0.998 | locus YLR027C, strain aat2, stronger effect = lower value 1.01 | locus YLR039C, strain RIC1, stronger effect = lower value 1.02 | locus YLR058C, strain SHM2, stronger effect = lower value 1.02 | locus YLR102C, strain apc9, stronger effect = lower value 1.02 | locus YLR113W, strain HOG1, stronger effect = lower value 0.981 | locus YLR221C, strain rsa3, stronger effect = lower value 1 | locus YLR258W, strain gsy2, stronger effect = lower value 1.01 | locus YLR262C, strain YPT6 (second series), stronger effect = lower value 0.982 | locus YLR262C, strain YPT6, stronger effect = lower value 1 | locus YLR268W, strain sec22, stronger effect = lower value 1.02 | locus YLR320W, strain mms22, stronger effect = lower value 1.01 | locus YLR330W, strain CHS5, stronger effect = lower value 1 | locus YLR342W, strain FKS1 (second series), stronger effect = lower value 0.988 | locus YLR342W, strain FKS1, stronger effect = lower value 1.01 | locus YLR357W, strain rsc2, stronger effect = lower value 0.994 | locus YLR370C, strain arc18, stronger effect = lower value 0.996 | locus YLR371W, strain rom2, stronger effect = lower value 1.02 | locus YLR384C, strain iki3, stronger effect = lower value 1.01 | locus YLR418C, strain cdc73, stronger effect = lower value 1.03 | locus YML016C, strain PPZ1, stronger effect = lower value 0.997 | locus YML032C, strain rad52, stronger effect = lower value 1.01 | locus YML120C, strain ndi1, stronger effect = lower value 1.01 | locus YML124C, strain tub3, stronger effect = lower value 1.01 | locus YMR058W, strain fet3, stronger effect = lower value 1 | locus YMR078C, strain ctf18, stronger effect = lower value 1.02 | locus YMR125W, strain sto1, stronger effect = lower value 1.02 | locus YMR129W, stronger effect = lower value 1.02 | locus YMR205C, strain PFK2, stronger effect = lower value 1 | locus YMR223W, strain ubp8, stronger effect = lower value 1.01 | locus YMR231W, strain pep5, stronger effect = lower value 1.01 | locus YMR263W, strain SAP30, stronger effect = lower value 1.04 | locus YMR307W, strain GAS1, stronger effect = lower value 1.04 | locus YNL067W, strain RPL9B, stronger effect = lower value 1.05 | locus YNL071W, strain lat1, stronger effect = lower value 1 | locus YNL153C, strain GIM3, stronger effect = lower value 1.04 | locus YNL183C, strain NPR1, stronger effect = lower value 0.962 | locus YNL209W, strain ssb2, stronger effect = lower value 0.997 | locus YNL233W, strain BNI4, stronger effect = lower value 1.04 | locus YNL248C, strain rpa49, stronger effect = lower value 1.02 | locus YNL250W, strain rad50, stronger effect = lower value 1.02 | locus YNL271C, strain bni1, stronger effect = lower value 1.01 | locus YNL298W, strain CLA4, stronger effect = lower value 1.02 | locus YNL307C, strain MCK1, stronger effect = lower value 1.02 | locus YNL322C, strain KRE1 (second series), stronger effect = lower value 1.03 | locus YNR049C, strain mso1, stronger effect = lower value 0.995 | locus YNR052C, strain pop2, stronger effect = lower value 1.02 | locus YOL012C, strain htz1 2.06 | locus YOL147C, strain pex11, stronger effect = lower value 1.02 | locus YOR001W, strain rrp6, stronger effect = lower value 0.995 | locus YOR061W, strain CKA2, stronger effect = lower value 0.999 | locus YOR069W, strain VPS5, stronger effect = lower value 1.01 | locus YOR070C, strain gyp1, stronger effect = lower value 1.01 | locus YOR080W, strain dia2, stronger effect = lower value 0.997 | locus YOR083W, strain WHI5, stronger effect = lower value 1.01 | locus YOR106W, strain vam3, stronger effect = lower value 1 | locus YOR136W, strain idh2, stronger effect = lower value 1.03 | locus YOR144C, strain elg1, stronger effect = lower value 1.01 | locus YOR184W, strain ser1, stronger effect = lower value 1.01 | locus YOR231W, strain MKK1, stronger effect = lower value 1.02 | locus YOR265W, strain rbl2, stronger effect = lower value 0.99 | locus YOR270C, strain vph1, stronger effect = lower value 0.948 | locus YOR290C, strain snf2, stronger effect = lower value 1.01 | locus YOR316C, strain cot1, stronger effect = lower value 1.01 | locus YPL051W, strain arl3, stronger effect = lower value 1.01 | locus YPL078C, strain atp4, stronger effect = lower value 1.01 | locus YPL106C, strain sse1, stronger effect = lower value 1.01 | locus YPL240C, strain hsp82, stronger effect = lower value 1.02 | locus YPL256C, strain CLN2, stronger effect = lower value 1.01 | locus YPR119W, strain clb2, stronger effect = lower value 1.01 | locus YPR141C, strain kar3, stronger effect = lower value 1.01 | locus YPR163C, strain tif3, stronger effect = lower value 1.01 | locus YPR167C, strain met16, stronger effect = lower value 1.01 | strain wtn01, stronger effect = lower value 1.02
